The list is not random: actives were taken first. Their share in the collection is about 8%.
Marburg entry inh: Marburg virus entry inhibition. Marburg virus pseudotyped entry inhibition, cell reporter. Potency, µM (doses to about 37.8 µM), usual class: inhibitors. 1.8% of 300,000 active. AID 540276; calls by dose curve; tested in HEK293 cells
HCV inh: inhibitors of hepatitis C virus infection; Huh7.5.1 HCVcc-Cre infection, luciferase reporter, 44 h; AID 651820; 3.4% of 340,000 active; Potency, µM (top dose mostly 41.8 µM), usual class: inhibitors; active = well fitted inhibition curve with a large enough effect; inconclusive = small, poorly fitted or top-dose-only effect, or another doubt; inactive = no such curve, though single readings can be large or run the other way
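Seed cells (1,000/well) for 4 h; treat with compound and infect with HCVcc-Cre, moi about 0.5. Incubate 44 h, then detect luciferase activity.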
FMDV antiviral: foot and mouth disease virus antiviral activity; 1.2% of 410,000 active; Potency, µM (doses to about 57.9 µM), actives largely listed as inhibitors; FMDV antiviral cell-based qHTS; AID 1159524; calls by dose curve; tested in HEK293T cells; also: read-out not given here; nearly all actives have a fitted effect of over 45% in size
HCMV inh: human cytomegalovirus inhibition; 4.5% of 410,000 active; activity change, negative = inhibition, % at 57.5 µM; AID 1259415; HFF cells, HCMV-luciferase reporter, 72 h; stronger effect = lower value; in the data active = activity change below about -60%; inconclusive = no clear call, values can overlap the other calls; inactive = above about -39%
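Screen run at 2 compound doses on HFFs infected with reporter HCMV, MOI 1 PFU/cell. Luciferase activity from cell lysates at 72 h post infection gave inhibition relative to buffer-only and Salinomycin wells.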
LASV entry inh: blocks Lassa virus binding to or entry into cells | 1.2% of 300,000 active | Lassa virus pseudotype entry inhibition, cell reporter | Potency, µM (doses to about 37.9 µM), most hits filed as inhibitors; calls by dose curve; tested in HEK293 cells; also: nearly all actives have a fitted effect of over 50% in size
SARS PLpro yeast: SARS-CoV PLP inhibition in yeast; S. cerevisiae expressing SARS-CoV PLpro, growth rescue; 0.19% of 330,000 active; Potency, µM (top dose mostly 32.9 µM), most hits filed as activators; AID 485353; calls by dose curve; also: nearly all actives have a fitted effect of over 55% in size
Each line names hits and unclear results; the compound was inactive in the other large screens.

Cn1nnc2c[n+](CC(=O)c3ccc4ccccc4c3)cc(Br)c21	Marburg entry inh 11µM, HCV inh inconclusive, FMDV antiviral inconclusive, HCMV inh -97, LASV entry inh inconclusive
CCN(c1nc(N)c(C(=O)N=C(N)N)nc1Cl)C(C)C	Marburg entry inh 14µM, HCV inh inconclusive, HCMV inh -62, LASV entry inh inconclusive (no result: SARS PLpro yeast)
Cc1nn(Cc2ccccc2Cl)c(C)c1NC(=O)c1cc(-c2ccc(F)cc2)on1	Marburg entry inh inconclusive, HCV inh 3.5µM
CC(=O)c1ccc(NC(=O)c2ccc(S(=O)(=O)N3CCCC3)cc2)cc1	none
CCOc1cc(C2Nc3ccccc3NC3=C2C(=O)CC(C)(C)C3)ccc1OC(C)=O (stereo not drawn)	none (no result: Marburg entry inh, LASV entry inh)
CCC(C)n1c(C)nc2c(c1=O)c1nc3ccccc3nc1n2CCC1=CCCCC1 (stereo not drawn)	HCMV inh -88
CCC1=NN(C(=O)c2ccc(C)cc2)C(O)(c2ccc(Br)cc2)C1 (stereo not drawn)	none
OCC[n+]1ccc(/C=C/c2c[nH]c3ccccc23)cc1	HCV inh 3.5µM, HCMV inh -99, LASV entry inh inconclusive
Cc1ccccc1NC(=O)C1CCN(C(=O)c2ccc(F)cc2)CC1	none (no result: HCV inh, SARS PLpro yeast)
COc1ccc(C(=O)C[n+]2ccc3c(c2)nc(-c2ccc(OC)cc2OC)n3C)cc1	HCMV inh -99
CCCn1nc([N+](=O)[O-])c(C(C#N)c2nc3ccccc3o2)c(Cl)c1=O (stereo not drawn)	Marburg entry inh inconclusive, LASV entry inh inconclusive
Cc1cccc(N2CCN(S(=O)(=O)c3ccc4c(c3)CCCN4C(=O)C3CCC3)CC2)c1C	HCV inh 14µM, FMDV antiviral inconclusive, HCMV inh inconclusive, LASV entry inh 6.3µM (no result: Marburg entry inh)
O=C(NS(=O)(=O)c1ccccc1)c1cccc(Br)c1	none (no result: Marburg entry inh, LASV entry inh)
CCCN(C(=O)c1cc2c(=O)n(CC)c3ccccc3c2s1)c1ccccc1F	none (no result: HCV inh, SARS PLpro yeast)
Cc1cccn2c(=O)c(/C=C(\C#N)C(N)=O)c(N3CCN(Cc4ccc5c(c4)OCO5)CC3)nc12	HCV inh inconclusive, FMDV antiviral inconclusive, HCMV inh -80
CCc1ccc(Sc2cc(C(=O)NCCCN3CCC(C)CC3)c3ccccc3n2)cc1	HCMV inh -77, LASV entry inh inconclusive (no result: Marburg entry inh, HCV inh, SARS PLpro yeast)
COc1ccc(N(CC(O)Cn2c(C)nc3ccccc32)S(=O)(=O)c2ccc(C)cc2)cc1 (stereo not drawn)	none
O=C(NCCc1ccccc1)c1oc2ccccc2c1COc1ccccc1	Marburg entry inh inconclusive, HCV inh inconclusive
C=CCN=C1S/C(=C\c2ccc(Cl)cc2)C(=O)N1CC=C	HCMV inh -84
Cc1cc(C)nc(Nc2nc3ccccc3o2)n1	none
O=C(Nc1ccc(Cl)cc1)c1csc(N2CCN(Cc3ccccc3)C2=O)n1	none (no result: Marburg entry inh, HCV inh, FMDV antiviral, LASV entry inh, SARS PLpro yeast)
O=C(Cc1c(F)cccc1Cl)N/N=C/c1cccs1	HCMV inh -75
C=CCNC(=O)/C(C#N)=C/c1c(C)nn(-c2ccccc2)c1Cl	Marburg entry inh 7.9µM, HCV inh inconclusive
CCOC(=O)C1(CC2CC2)CCN(Cc2cnc(-c3ccc(OC)cc3)nc2)CC1	Marburg entry inh inconclusive, HCV inh inconclusive, FMDV antiviral inconclusive, HCMV inh -62
CN(C)c1ccc(C(=O)N[C@H]2CC[C@@]34CCCN3C(=O)CCC[C@H]4[C@H]2Cc2ccccc2)cc1	none (no result: Marburg entry inh, HCV inh, FMDV antiviral, LASV entry inh, SARS PLpro yeast)
Fc1ccccc1-c1nc(NCCCN2CCOCC2)c2ccccc2n1	Marburg entry inh inconclusive, LASV entry inh inconclusive
CCc1cc(C(=O)N2CCCC(C(=O)c3cccc(OC(C)C)c3)C2)n(C)n1 (stereo not drawn)	none
O=C1[C@H]2CCCC[C@H]2C(=O)N1CCCCN1CCN(c2nsc3ccccc23)CC1	HCMV inh -61 (no result: Marburg entry inh, LASV entry inh, SARS PLpro yeast)
O=C(NCc1ccc(OC(F)(F)F)cc1)c1cc(-c2ccccc2)nn1CC1CC(c2cccnc2)=NO1 (stereo not drawn)	HCV inh inconclusive, HCMV inh -67 (no result: Marburg entry inh, LASV entry inh, SARS PLpro yeast)
O=C(NCCN1CCOCC1)C1CC(=O)N(c2cccc(C(F)(F)F)c2)C1 (stereo not drawn)	Marburg entry inh inconclusive
CCOC(=O)C1(Cc2ccccc2Cl)CCN(Cc2csc(C(C)=O)c2)CC1	Marburg entry inh inconclusive, HCV inh 13µM, LASV entry inh inconclusive
CCOC(=O)/C(C#N)=C/c1c(N2CCN(Cc3ccc4c(c3)OCO4)CC2)nc2c(C)cccn2c1=O	Marburg entry inh inconclusive, HCV inh inconclusive, LASV entry inh inconclusive
Clc1ccccc1-c1nc(NCCN2CCOCC2)c2ccccc2n1	none (no result: Marburg entry inh, HCV inh, HCMV inh, LASV entry inh, SARS PLpro yeast)
COc1cc(C2c3cc4c(cc3OC(NNC(N)=O)C2C)OCO4)cc(OC)c1OC (stereo not drawn)	Marburg entry inh inconclusive, HCV inh inconclusive, HCMV inh -86, LASV entry inh inconclusive (no result: SARS PLpro yeast)
CCN(CC)CCNC(=O)c1ccc(NC(=O)c2cccc(S(=O)(=O)N3CCCCCC3)c2)cc1	Marburg entry inh inconclusive, HCV inh inconclusive, LASV entry inh inconclusive (no result: SARS PLpro yeast)
CCn1nc([N+](=O)[O-])c(C(C#N)c2nc3cc(C(F)(F)F)ccc3s2)c(Cl)c1=O (stereo not drawn)	HCV inh 11µM, FMDV antiviral 2µM, HCMV inh inconclusive
CS(=O)(=O)Nc1ccc(C2=NN(S(=O)(=O)c3ccccc3)C(c3cccs3)C2)cc1 (stereo not drawn)	none (no result: Marburg entry inh, LASV entry inh)
